According to PubChem BioAssay (EPA / NIEHS):
Records with an inconclusive call do not appear. Calls of active or inactive are those of the source. The calls were made as follows: active = hit-call score of the fitted dose curve at least 0.9, where 1 is the maximum; inconclusive = response in the unintended direction; inactive = score below 0.9.

Test: TOX21_p53_BLA_p4_viability: Viability Assessment in the Tox21 HCT-116 p53 Agonism Beta-lactamase Assay, Phase 4 (AID 2283597);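 also: hits lower the luminescence signal meaning cytotoxicity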
Method in brief: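 Cytotoxicity was inferred from loss of CellTiter-Glo luminescence. HCT116 cells had been dosed with compounds after 5 h plating, incubated 16 h at 37C and 5% CO2, and exposed to the CCF4-AM substrate for 2 h.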

SMILES	outcome	AC50
CCC[C@@]1(CCc2ccccc2)CC(O)=C([C@H](CC)c2cccc(NS(=O)(=O)c3ccc(C(F)(F)F)cn3)c2)C(=O)O1	inactive	–
COc1cc2c(Nc3ccc(Br)cc3F)ncnc2cc1OCC1CCN(C)CC1	inactive	–
CO[C@@H]1[C@H](OC(=O)/C=C/C=C/C=C/C=C/C(=O)O)CC[C@]2(CO2)[C@H]1[C@@]1(C)O[C@@H]1CC=C(C)C	inactive	–
NC(N)=NCc1cccc(I)c1	inactive	–
Nc1c2ccccc2nc2ccccc12	inactive	–
Clc1cccc(Cl)c1NC1=NCCN1	inactive	–
CCCC(=O)O[C@]1(C(=O)CCl)[C@@H](C)C[C@H]2[C@@H]3CCC4=CC(=O)C=C[C@]4(C)[C@@]3(F)C(=O)C[C@@]21C	inactive	–
CCCCCCNC(=O)n1cc(F)c(=O)[nH]c1=O	–	3.62 µM (active)
CO[C@H]1C[C@@H]2CC[C@@H](C)[C@@](O)(O2)C(=O)C(=O)N2CCCC[C@H]2C(=O)O[C@H]([C@H](C)C[C@@H]2CC[C@@H](OCCO)[C@H](OC)C2)CC(=O)[C@H](C)/C=C(\C)[C@@H](O)[C@@H](OC)C(=O)[C@H](C)C[C@H](C)\C=C/C=C/C=C/1C	–	21.9 µM (active)
Cc1nc(Nc2ncc(C(=O)Nc3c(C)cccc3Cl)s2)cc(N2CCN(CCO)CC2)n1	–	35.5 µM (active)
Cc1c(O)cccc1C(=O)N[C@@H](CSc1ccccc1)[C@H](O)CN1C[C@H]2CCCC[C@H]2C[C@H]1C(=O)NC(C)(C)C	–	27.9 µM (active)
CC(=O)NCCCS(=O)(=O)O	inactive	–
O=C1Cc2cc(CCN3CCN(c4nsc5ccccc45)CC3)c(Cl)cc2N1	inactive	–
C1=CCC(c2ccccc2)CC1 (centres undefined)	inactive	–
CN(C)CCOC(=O)COc1ccc(Cl)cc1	inactive	–
O=C1C(=O)c2ncccc2-c2cccnc21	–	5.12 µM (active)
CC1(C)S[C@@H]2[C@H](NC(=O)[C@H](N)c3ccc(O)cc3)C(=O)N2[C@H]1C(=O)O	inactive	–
CC1(C)N=C(N)N=C(N)N1c1ccc(Cl)cc1	–	6.46 µM (active)
CCCCC(=O)O[C@]1(C(=O)CO)[C@@H](C)C[C@H]2[C@@H]3CCC4=CC(=O)C=C[C@]4(C)[C@@]3(F)[C@@H](O)C[C@@]21C	–	38.7 µM (active)
NNc1nncc2ccccc12	inactive	–

SMILES	outcome	AC50
COC(=O)Nc1nc2ccc(Sc3ccccc3)cc2[nH]1	inactive	–
C#CCC(Cc1cnc2nc(N)nc(N)c2n1)c1ccc(C(=O)N[C@@H](CCC(=O)O)C(=O)O)cc1 (some centres undefined)	–	0.385 µM (active)
O=C(O)CN(CCN(CC(=O)O)CC(=O)O)CC(=O)O	inactive	–
CNC(=O)c1cc(Oc2ccc(NC(=O)Nc3ccc(Cl)c(C(F)(F)F)c3)cc2)ccn1	inactive	–
O=c1[nH]c(=O)n([C@H]2C[C@H](O)[C@@H](CO)O2)cc1F	–	1.53 µM (active)
O=C(Nc1ccc(Cl)c(Cl)c1)C1CC1	inactive	–
Cc1nc2ccccc2n1Cc1ccc(Cl)cc1	inactive	–
Cc1nc2sccn2c(=O)c1CCN1CCC(=C(c2ccc(F)cc2)c2ccc(F)cc2)CC1	–	23 µM (active)
C[n+]1c2cc(N)ccc2cc2ccc(N)cc21 (tested in a mixture with another compound)	inactive	–
CCOC(=O)n1ccn(C)c1=S	inactive	–
COc1cc(C)c(/C=C/C(C)=C/C=C/C(C)=C/C(=O)O)c(C)c1C	inactive	–
CC1(C)[C@@H](O[C@H]2O[C@H](C(=O)O)[C@@H](O)[C@H](O)[C@H]2O[C@@H]2O[C@H](C(=O)O)[C@@H](O)[C@H](O)[C@H]2O)CC[C@]2(C)[C@H]3C(=O)C=C4[C@@H]5C[C@@](C)(C(=O)O)CC[C@]5(C)CC[C@@]4(C)[C@]3(C)CC[C@@H]12	inactive	–
CC[C@@]1(O)C(=O)OCc2c1cc1n(c2=O)Cc2cc3c(CN(C)C)c(O)ccc3nc2-1	–	7.74 µM (active)
COc1ccc(Cl)cc1C(=O)NCCc1ccc(S(=O)(=O)NC(=O)NC2CCCCC2)cc1	inactive	–
CC(C)(C)CC(C)(C)c1ccc(O)c(Cc2ccc(Cl)cc2Cl)c1	–	10.9 µM (active)
O=C(O)c1cccc(-c2noc(-c3ccccc3F)n2)c1	–	23 µM (active)
Oc1c(I)cc(I)c2cccnc12	–	23 µM (active)
Cc1cc(Nc2ccccc2C(=O)O)ccc1Cl	–	31.9 µM (active)
CC(C)=CCC1=C(O)c2ccccc2C(=O)C1=O	inactive	–
